Source: the supplement of paper PMC10849652
Targets with a hit are over-represented here; the source holds about 7,900 in all. About 0.6% of all pairs of compound and target were hits. Values without a mark were called inactive.

These targets were tested with C1=CC=C(C=C1)C2=NC(=C(N2)C3=CC=NC=C3)C4=CC(=C(C=C4)Cl)O (assay: log2 fold change, soluble protein after heating vs DMSO (PISA); higher = thermal stabilisation; K562 cells, 10 uM, 30 min; active = over 0.2 and 3.5 SD of the protein, either way, in both replicates (recomputed)).
Outline: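 K562 cells at 2×10^6 cells/mL were treated with 10 μM compound for 30 min. Aliquots were heated for 3 min across 48°C-58°C, pooled, and extracted in PBS with 0.5% NP-40 at 4°C; soluble protein was the supernatant after 21,000xg for 90 min. Soluble protein was quantified by TMTpro 16plex LC-MS/MS with channel sums equalised, and reported as log2 fold change in thermal stability against DMSO controls, with values from duplicates.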

Sequence of UniProt Q96AJ9 (Q96AJ9 whole entry, looked up): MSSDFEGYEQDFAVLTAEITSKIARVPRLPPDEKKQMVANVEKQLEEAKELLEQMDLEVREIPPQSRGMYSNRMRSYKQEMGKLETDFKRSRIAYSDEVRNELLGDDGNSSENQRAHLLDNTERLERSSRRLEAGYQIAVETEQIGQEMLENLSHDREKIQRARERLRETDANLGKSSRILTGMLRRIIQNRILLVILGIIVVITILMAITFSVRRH
Sequence of UniProt Q6ZXV5 (Q6ZXV5 whole entry, looked up): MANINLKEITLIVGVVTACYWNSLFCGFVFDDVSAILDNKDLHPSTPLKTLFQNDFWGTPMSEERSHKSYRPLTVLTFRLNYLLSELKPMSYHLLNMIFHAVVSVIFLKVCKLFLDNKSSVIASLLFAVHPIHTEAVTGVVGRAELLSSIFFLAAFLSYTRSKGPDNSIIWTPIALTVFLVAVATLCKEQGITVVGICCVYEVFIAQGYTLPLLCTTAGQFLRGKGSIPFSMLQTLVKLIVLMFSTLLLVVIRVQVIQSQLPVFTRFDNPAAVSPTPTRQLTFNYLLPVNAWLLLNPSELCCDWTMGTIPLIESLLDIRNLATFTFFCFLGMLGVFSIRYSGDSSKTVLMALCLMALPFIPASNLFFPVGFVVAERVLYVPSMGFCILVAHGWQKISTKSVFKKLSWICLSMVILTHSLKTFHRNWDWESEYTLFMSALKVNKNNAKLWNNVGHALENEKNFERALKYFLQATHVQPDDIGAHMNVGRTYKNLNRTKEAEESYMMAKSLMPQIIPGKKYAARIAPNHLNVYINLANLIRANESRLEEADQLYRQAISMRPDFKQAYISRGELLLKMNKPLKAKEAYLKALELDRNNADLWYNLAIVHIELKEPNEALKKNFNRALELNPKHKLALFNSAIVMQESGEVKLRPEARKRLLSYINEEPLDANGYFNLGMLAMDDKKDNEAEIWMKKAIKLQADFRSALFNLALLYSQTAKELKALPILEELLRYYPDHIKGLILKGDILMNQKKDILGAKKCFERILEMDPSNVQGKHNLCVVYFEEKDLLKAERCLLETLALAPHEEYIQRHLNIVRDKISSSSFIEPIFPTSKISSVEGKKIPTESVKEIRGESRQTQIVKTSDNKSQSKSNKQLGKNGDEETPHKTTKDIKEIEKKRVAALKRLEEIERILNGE
Sequence of UniProt Q8N1B4 (Q8N1B4 whole entry, looked up): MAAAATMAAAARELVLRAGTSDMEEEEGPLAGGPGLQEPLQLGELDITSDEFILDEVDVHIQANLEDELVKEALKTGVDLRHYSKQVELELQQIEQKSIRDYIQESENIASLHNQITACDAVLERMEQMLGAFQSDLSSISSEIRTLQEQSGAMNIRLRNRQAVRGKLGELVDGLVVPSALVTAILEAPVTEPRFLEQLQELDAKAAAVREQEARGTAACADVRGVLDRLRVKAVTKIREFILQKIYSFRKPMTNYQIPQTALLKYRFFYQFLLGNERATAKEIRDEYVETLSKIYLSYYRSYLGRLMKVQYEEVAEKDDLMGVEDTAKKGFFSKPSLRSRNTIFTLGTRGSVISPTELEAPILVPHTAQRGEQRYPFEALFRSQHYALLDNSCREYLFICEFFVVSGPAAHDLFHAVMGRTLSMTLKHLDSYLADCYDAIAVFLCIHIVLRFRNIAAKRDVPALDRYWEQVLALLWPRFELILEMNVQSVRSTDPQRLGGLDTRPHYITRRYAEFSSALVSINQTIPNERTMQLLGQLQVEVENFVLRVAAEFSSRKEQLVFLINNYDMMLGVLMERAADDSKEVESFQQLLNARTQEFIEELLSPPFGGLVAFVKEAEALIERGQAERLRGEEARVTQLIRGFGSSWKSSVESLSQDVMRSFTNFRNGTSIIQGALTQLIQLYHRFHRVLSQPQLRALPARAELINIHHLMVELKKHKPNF
Sequence of UniProt Q96K49 (Q96K49 whole entry, looked up): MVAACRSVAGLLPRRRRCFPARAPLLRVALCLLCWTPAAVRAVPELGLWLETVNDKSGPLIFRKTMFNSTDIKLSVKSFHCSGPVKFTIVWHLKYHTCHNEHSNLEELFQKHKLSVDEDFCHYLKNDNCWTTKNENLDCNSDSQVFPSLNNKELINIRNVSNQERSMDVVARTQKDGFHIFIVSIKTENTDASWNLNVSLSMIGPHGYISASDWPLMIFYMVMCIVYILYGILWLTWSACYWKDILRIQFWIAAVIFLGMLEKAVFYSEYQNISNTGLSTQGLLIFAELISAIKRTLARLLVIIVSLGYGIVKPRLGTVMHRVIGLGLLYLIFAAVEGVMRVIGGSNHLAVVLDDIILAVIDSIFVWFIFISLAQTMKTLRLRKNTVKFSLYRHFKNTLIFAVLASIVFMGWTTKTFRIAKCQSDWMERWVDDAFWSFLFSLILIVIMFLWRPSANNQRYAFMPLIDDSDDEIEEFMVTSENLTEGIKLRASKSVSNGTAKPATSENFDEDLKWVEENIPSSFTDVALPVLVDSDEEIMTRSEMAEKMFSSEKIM
Sequence of UniProt Q86UV5 (Q86UV5 whole entry, looked up): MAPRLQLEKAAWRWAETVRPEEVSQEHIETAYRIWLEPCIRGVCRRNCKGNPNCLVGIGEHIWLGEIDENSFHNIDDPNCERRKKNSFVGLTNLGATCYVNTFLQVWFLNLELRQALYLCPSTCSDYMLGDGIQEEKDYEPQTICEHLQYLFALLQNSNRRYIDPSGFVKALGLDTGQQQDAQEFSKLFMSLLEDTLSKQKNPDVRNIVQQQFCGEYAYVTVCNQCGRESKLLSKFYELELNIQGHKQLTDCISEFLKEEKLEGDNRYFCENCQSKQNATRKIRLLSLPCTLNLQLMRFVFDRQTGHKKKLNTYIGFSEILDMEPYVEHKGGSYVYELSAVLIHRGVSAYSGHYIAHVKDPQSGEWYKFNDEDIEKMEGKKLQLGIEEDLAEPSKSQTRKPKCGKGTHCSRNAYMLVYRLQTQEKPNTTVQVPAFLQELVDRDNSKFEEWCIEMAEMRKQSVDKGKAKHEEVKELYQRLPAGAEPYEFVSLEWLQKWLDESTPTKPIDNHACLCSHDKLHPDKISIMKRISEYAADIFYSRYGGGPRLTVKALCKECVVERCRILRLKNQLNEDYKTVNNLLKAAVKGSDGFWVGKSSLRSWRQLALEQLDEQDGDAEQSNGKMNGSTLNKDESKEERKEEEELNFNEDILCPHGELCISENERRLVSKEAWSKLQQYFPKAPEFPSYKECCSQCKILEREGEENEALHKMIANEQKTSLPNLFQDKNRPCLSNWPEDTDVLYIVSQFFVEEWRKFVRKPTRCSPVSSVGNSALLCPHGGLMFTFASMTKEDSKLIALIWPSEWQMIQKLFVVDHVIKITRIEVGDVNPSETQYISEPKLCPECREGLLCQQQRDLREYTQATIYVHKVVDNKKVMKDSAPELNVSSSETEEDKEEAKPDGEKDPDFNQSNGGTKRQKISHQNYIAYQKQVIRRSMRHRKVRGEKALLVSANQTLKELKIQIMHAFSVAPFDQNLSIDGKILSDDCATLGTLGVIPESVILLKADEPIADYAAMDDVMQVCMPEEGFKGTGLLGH
Sequence of UniProt P54578 (P54578 whole entry, looked up): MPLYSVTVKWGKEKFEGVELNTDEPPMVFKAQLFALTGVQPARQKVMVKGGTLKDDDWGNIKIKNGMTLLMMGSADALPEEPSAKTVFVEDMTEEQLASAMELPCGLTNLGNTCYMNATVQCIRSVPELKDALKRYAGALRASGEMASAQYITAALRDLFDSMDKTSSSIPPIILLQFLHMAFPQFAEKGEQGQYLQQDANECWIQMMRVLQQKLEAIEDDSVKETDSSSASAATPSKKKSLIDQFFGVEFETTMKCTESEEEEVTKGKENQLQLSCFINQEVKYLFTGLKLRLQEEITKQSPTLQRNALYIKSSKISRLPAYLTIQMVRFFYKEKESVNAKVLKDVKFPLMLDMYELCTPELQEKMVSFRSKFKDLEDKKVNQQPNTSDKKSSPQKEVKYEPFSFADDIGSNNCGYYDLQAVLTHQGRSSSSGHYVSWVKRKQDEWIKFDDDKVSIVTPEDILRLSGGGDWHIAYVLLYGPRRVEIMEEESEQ
Sequence of UniProt Q92890 (Q92890 whole entry, looked up): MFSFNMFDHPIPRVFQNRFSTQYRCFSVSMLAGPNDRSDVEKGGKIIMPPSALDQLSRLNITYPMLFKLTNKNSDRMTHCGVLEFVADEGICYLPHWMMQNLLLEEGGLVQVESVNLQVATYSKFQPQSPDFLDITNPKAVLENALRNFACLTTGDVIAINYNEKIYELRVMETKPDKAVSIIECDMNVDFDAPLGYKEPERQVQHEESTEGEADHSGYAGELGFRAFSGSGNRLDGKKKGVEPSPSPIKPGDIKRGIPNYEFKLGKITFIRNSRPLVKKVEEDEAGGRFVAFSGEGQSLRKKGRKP
Sequence of UniProt Q15388 (Q15388 whole entry, looked up): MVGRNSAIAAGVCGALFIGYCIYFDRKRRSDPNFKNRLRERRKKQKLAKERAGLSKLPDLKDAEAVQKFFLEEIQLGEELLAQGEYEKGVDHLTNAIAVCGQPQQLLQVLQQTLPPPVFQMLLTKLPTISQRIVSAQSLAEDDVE
Sequence of UniProt A0PJW6 (A0PJW6 whole entry, looked up): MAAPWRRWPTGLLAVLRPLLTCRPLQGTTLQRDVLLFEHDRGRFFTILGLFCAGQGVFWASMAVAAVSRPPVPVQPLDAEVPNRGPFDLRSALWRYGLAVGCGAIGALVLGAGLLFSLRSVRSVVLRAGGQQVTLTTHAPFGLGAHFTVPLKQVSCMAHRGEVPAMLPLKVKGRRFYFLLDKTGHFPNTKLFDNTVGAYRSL
Sequence of UniProt O95801 (O95801 whole entry, looked up): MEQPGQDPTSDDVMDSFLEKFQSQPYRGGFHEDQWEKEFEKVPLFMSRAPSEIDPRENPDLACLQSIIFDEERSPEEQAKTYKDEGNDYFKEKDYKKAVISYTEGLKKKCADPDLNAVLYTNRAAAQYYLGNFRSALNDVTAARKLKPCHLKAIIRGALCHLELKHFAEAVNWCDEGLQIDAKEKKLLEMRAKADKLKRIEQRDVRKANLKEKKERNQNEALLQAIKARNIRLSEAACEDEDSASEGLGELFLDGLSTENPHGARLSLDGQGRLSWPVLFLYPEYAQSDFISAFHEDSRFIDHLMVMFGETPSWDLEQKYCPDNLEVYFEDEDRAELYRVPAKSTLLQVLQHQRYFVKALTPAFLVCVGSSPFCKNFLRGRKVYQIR

Row | Target | log2 fold change
1 | WDR61 (UniProt Q9GZS3) | 0.01
2 | USP3 (UniProt Q9Y6I4) | 0.057
3 | TOMM20 (UniProt Q15388) | 0.049
4 | TNPO2 (UniProt O14787) | 0.018
5 | VPS11 (UniProt Q9H270) | 0.03
6 | TMEM87B (UniProt Q96K49) | 0.009
7 | TRIP10 isoform 2 (UniProt Q15642) | 0.326
8 | TTI1 (UniProt O43156) | 0.029
9 | UFD1 isoform 1 (UniProt Q92890) | -0.01
10 | TRAPPC13 isoform 5 (UniProt A5PLN9) | 0
11 | VTI1A (UniProt Q96AJ9) | -0.055
12 | VPS52 (UniProt Q8N1B4) | 0.004
13 | TTC4 (UniProt O95801) | 0.081
14 | TMTC3 (UniProt Q6ZXV5) | 0.001
15 | XPO5 (UniProt Q9HAV4) | 0.023
16 | UTP3 (UniProt Q9NQZ2) | -0.255
17 | U2AF2 (UniProt P26368) | 0.012
18 | TRAPPC2L (UniProt Q9UL33) | -0.096
19 | USP14 (UniProt P54578) | 0.02
20 | USP48 isoform 8 (UniProt Q86UV5) | 0.049
21 | WDCP (UniProt Q9H6R7) | -0.022
22 | TMEM223 (UniProt A0PJW6) | -0.007
23 | TSC2 (UniProt P49815) | 0.06
